# Screens: PubChem, National Center for Advancing Translational Sciences (NCATS)
# Sampled rows, rich in hits. Any-hit rate of the full collection: about 11%.
# ALOX15 inhib: qHTS Assay for Inhibitors of 15-hLO (15-human lipoxygenase); Polyunsaturated fatty acid lipoxygenase ALOX15 (Homo sapiens), P16050; purified 15hLO-1, xylenol orange hydroperoxide absorbance; Potency, µM (highest dose often 57.1 µM), inactives show top-dose activity change, negative = inhibition, hits mostly inhibitors; hit rate 1.4% among 74,000; AID 887, 2007; note: nearly all actives have a fitted effect of over 55% in size
# Target sequence (P16050 whole entry, looked up): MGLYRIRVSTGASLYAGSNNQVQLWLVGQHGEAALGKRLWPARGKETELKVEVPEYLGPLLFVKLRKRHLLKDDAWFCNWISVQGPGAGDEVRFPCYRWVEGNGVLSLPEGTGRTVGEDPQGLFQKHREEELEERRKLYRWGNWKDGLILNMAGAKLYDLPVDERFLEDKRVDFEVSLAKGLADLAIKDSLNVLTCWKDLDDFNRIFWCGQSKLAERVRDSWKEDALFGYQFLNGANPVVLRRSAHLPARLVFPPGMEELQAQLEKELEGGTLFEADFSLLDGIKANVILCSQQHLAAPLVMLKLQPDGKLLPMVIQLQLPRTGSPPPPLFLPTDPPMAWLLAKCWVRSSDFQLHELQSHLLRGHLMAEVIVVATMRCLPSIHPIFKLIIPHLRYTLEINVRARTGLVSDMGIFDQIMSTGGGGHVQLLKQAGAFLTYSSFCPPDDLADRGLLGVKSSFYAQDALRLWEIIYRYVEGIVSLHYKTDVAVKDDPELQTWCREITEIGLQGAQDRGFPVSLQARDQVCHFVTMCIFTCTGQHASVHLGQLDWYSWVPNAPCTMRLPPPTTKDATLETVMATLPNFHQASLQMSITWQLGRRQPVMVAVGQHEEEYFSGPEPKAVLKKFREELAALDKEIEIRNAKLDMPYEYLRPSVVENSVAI
#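 Compounds were preincubated 15 min at room temperature with 40 nM purified human enzyme (25 mM Hepes pH 7.5, 0.01% Triton X-100); 50 uM arachidonic acid reacted 6 min. Fe-xylenol orange detection, 30 min, absorbance ratio 573/405 nm.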
# ERK AVP inh: qHTS Assay for Inhibitors of the ERK Signaling Pathway using a Homogeneous Screening Assay; HEK293-V1b, vasopressin-stimulated pERK AlphaScreen; Potency, µM (titrated, usually from 57.5 µM), for the others: at the top dose activity, negative = inhibition, usual class: inhibitors; hit rate 0.99% among 72,000; AID 995, 2007; note: nearly all actives have a fitted effect of over 55% in size
#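 Overnight-seeded V1b-HEK293 cells in 1% FBS got compound, then vasopressin (25 nM final, 5 min, 37C), then lysis buffer. AlphaScreen detection of phospho-ERK; activity normalized to basal and full-stimulation controls.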
# Luciferase inh: qHTS Assay for Inhibitors of Firefly Luciferase | purified firefly luciferase, luminescence, 8 min | AID 411, 2009 | Potency, µM (top dose mostly 57.1 µM), without a hit: top-dose activity change, negative = inhibition, hits mostly inhibitors | hit rate 2.2% among 72,000; note: nearly all actives have a fitted effect of over 40% in size
#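 Titration-based qHTS; buffer 50 mM imidazole pH 7.2, 50 mM KCl, 7 mM MgCl2, 10 uM ATP, 0.01% Tween 20, 0.05% BSA; luciferase/luciferin detector mix added after compound; 8 min, ambient; luminescence.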
# HADH2 inhib: qHTS Assay for Inhibitors of HADH2 (Hydroxyacyl-Coenzyme A Dehydrogenase, Type II); Potency, µM (titrated, usually from 57.1 µM), for the others: top-dose activity change, negative = inhibition, usual class: inhibitors; 3-hydroxyacyl-CoA dehydrogenase type-2 (Homo sapiens), Q99714; hit rate 3.4% among 73,000; recombinant HADH2, NADH fluorescence, beta-hydroxybutyryl-CoA; note: nearly all actives have a fitted effect of over 60% in size
#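 Read-out: 360 nm excitation, 450 nm emission, kinetic over 4 min. Conditions: His-tagged human HADH2 20 nM, pH 9.0 Tris with Tween-20, 1 mM NAD+, 90 uM beta-hydroxybutyryl-CoA.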
# HSD17B inh: qHTS Assay for Inhibitors of HSD17B4, hydroxysteroid (17-beta) dehydrogenase 4 | 3-hydroxyacyl-CoA dehydrogenase type-2 (Homo sapiens), Q99714 | recombinant HSD17B10, NADH fluorescence kinetic | Potency, µM (highest dose often 57.1 µM), inactives show at the highest dose activity change, negative = inhibition, most hits filed as inhibitors | hit rate 7.6% among 75,000 | AID 893, 2007;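 note: the protocol describes HADH2 (HSD17B10) and not the HSD17B4 of the title; nearly all actives have a fitted effect of over 70% in size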
#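 Enzyme plus compound, 15 min room temperature; substrate mix added (NAD+ 1 mM, beta-hydroxybutyryl-CoA 90 uM final); plates read kinetically for NADH fluorescence. HADH2 was His-tagged, E. coli-derived, 20 nM.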
# Bst PK mod: Pyruvate Kinase; Potency, µM; hit rate 1.2% among 51,000; purified pyruvate kinase, luminescence ATP production; ribose 5-phosphate activator present at AC10; AID 361, 2006; in the data active = potency below about 11 µM; inconclusive = mostly about 12 µM to 25 µM;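 the screen sought inhibitors and activators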;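 note: scaled between full activation by ribose 5 phosphate and full inhibition by luteolin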
# * = called active by the depositor; i = inactive; ? = inconclusive; . = not tested or not shown; ! = not confirmed by another sample; [ ] = another dose, or the depositor's remark. Unless noted, calls come from the whole dose curve; as a rule, active = well fitted curve in the direction sought with a large enough effect; inconclusive = small, poorly fitted or top-dose-only effect, or another doubt; inactive = no such curve, though single readings can be large; an effect the other way counts as inactive or inconclusive. Unless noted, % is set by controls: 0 for no effect and ±100 for the full control effect; potency is the fitted concentration of half-maximal effect.
SMILES,ALOX15 inhib,ERK AVP inh,Luciferase inh,HADH2 inhib,HSD17B inh,Bst PK mod
CCCCCn1c2nc3ccccc3nc2c2c(=O)n(CC3CCCO3)c(C)nc21 (stereo not given),0%,8%,1%,24%,?,>57
Cn1c(=O)c2c(nc(/C=C\c3cccc(Cl)c3)n2C)n(C)c1=O,-8%,-6%,2%,4µM*,0.63µM*,.
CCOC(=O)NC[C@H](Cc1ccc(OCCc2nc(-c3ccccc3)oc2C)cc1)N/C(C)=C\C(=O)c1ccc(C(F)(F)F)cc1,?,6%,.,18%,?,.
O=C1C2C3CCCC3=C3CCCC3C2C(=O)N1c1ccc(Cl)cc1 (stereo not given),?,-28%,-4%,-5%,?,>57
C[C@H](CCC(=O)O)[C@H]1CC[C@@H]2[C@@H]3CC[C@H]4C[C@@H](O)CC[C@@]4(C)[C@@H]3C[C@H](O)[C@@]21C,10%[11.4 µM],4%[11.5 µM],4%[11.4 µM],14%[11.4 µM],-9%[11.4 µM],.
COc1ccc(NC(=O)N(CCCN(C)C)Cc2cc3cc(OC)ccc3[nH]c2=O)cc1,-4%,17%,0%,-19%,32µM*,.
Cc1ccc(-c2nc(-c3cccnc3)no2)cc1,6%,-9%,13µM*,10%,-3%,?
O=C(C1CCCO1)N1CCN(c2ncccn2)CC1 (stereo not given),8%,3%,1%,?,-7%,>57
Cc1ccc(NC2=Nc3ccccc3CS2)cc1,4%,-18%,4µM*,3%,-2%,4.1*
Nc1nc(CC(=O)O)cs1,-5%,-6%,.,?,4%,.
Cn1c(CSc2nc3ccc(Br)cc3[nH]2)nc2ccccc21,-5%,20µM*,-6%,-7%,-8%,.
CC(=O)OC[C@@H]1O[C@H](C/C=N\O[C@@H](C)c2cc(-c3c(C)cc(C)cc3C)no2)C=C[C@@H]1OC(C)=O,1%[11.4 µM],9%[11.5 µM],2%[11.4 µM],-15%[11.4 µM],1%[11.4 µM],.
CN(Cc1cnc2nc(N)nc(N)c2n1)c1ccc(C(=O)N[C@@H](CCC(=O)O)C(=O)O)cc1,?,7%,-1%,-11%,32µM*,.
COc1cc2ccccc2cc1-c1nnc(COc2ccccc2)o1,1%,-2%,1%,25%,20µM*,.
Cn1cnc2cc(OC(=O)c3ccccc3)ccc21,28%,-22%,16µM*,-11%,1%,i
COc1ccc(Nc2nc3ccccc3c(=O)s2)c(OC)c1,5%,0%,2%,-9%,-10%,>57
O=c1c(O)c(-c2ccc(O)cc2)oc2cc(O)cc(O)c12,?,?,1%[11.4 µM],16µM*!,-4%,.
[O-][N+](=Nc1ccccc1)c1ccccc1,-3%,14%,.,-4%,1%,.
COc1ccc(OC)c(CN2CCN(C(=O)c3cccs3)CC2)c1,-8%,12%,2%,9%,7%,>57
CCC(CC)C(=O)Nc1nnc(-c2cccs2)s1,-7%,-9%,-2%,25µM*,3.2µM*,>57
CC1(c2ccc3noc(-c4ccc(Cl)cc4)c3c2)OCCO1,-6%,16µM*,-2%,3%,?,?
CN1CCN(c2ncnc3ccc(-c4cccc(C#N)c4)cc23)CC1,14%,-25%,-2%[2.29 µM],7%,11%,.
Cc1cc(-c2ccccc2)nc2cc(C(=O)NCCCn3ccnc3)nn12,3%,-8%,1%,14%,25µM*,>57
Clc1ccc(-n2ncc3c(NCCN4CCOCC4)ncnc32)cc1,-17%,?,?,-7%,20µM*,?
C=CCSC1=C(C#N)C(c2cccc(OC)c2)CC(=O)N1 (stereo not given),6%,12%,1%,-6%,-1%,>57
SMILES,ALOX15 inhib,ERK AVP inh,Luciferase inh,HADH2 inhib,HSD17B inh,Bst PK mod
Cc1cc(C)c2c(n1)sc1c(N3CCN(CCO)CC3)ncnc12,5%,-6%,3%,9%,-10%,>57
N#Cc1nc(-c2cccs2)oc1NCc1ccc(Cl)cc1,-21%,.,.,?,32µM*,.
COc1ccc(C(=O)N2CCN(C(=O)c3ccco3)CC2)cc1,8%,-1%,2%,3%,8%,.
CCOC(=O)CSc1nc(N)c(C(=O)Nc2ccc(N(C)C)cc2)s1,.,.,13µM*,.,.,i
CN1CCN(c2ncc3nc(-c4ccc(Cl)cc4)c(=O)n(C)c3n2)CC1,-3%,-1%,-6%[11.4 µM],-17%,16µM*,.
CN1CCN(C(=O)c2sc(=S)n(-c3ccccc3)c2N)CC1,?,-12%,-18%,0.2µM*,?,>57
COC(=O)N1CCC2(CC1)CCN(c1ncccn1)CC2,6%,1%,1%[11.4 µM],-1%,-24%,.
Cn1c(N)c(S(=O)(=O)c2ccc(Br)cc2)c2nc3ccccc3nc21,?,?,1%,32µM*,32µM*,>57
Cn1cc(SCC(=O)NCc2ccc3c(c2)OCO3)c2ccccc21,-7%,.,-10%,?,5%,.
CN1CCc2c(sc3c2C(=O)NC(c2cccs2)N3)C1 (stereo not given),3.2µM*,-22%,-16%,?,25µM*,i
CCC1CCCCN1C(=O)CSc1nc2c([nH]c3ccccc32)c(=O)n1C (stereo not given),-12%,-8%,0%,9%,32µM*,>57
Clc1ccc2c(N3CCC(CCC4CCN(c5ncnc6cc(Cl)ccc56)CC4)CC3)ncnc2c1,6%[11.4 µM],12%[11.5 µM],-1%[11.4 µM],-7%[11.4 µM],1%[11.4 µM],.
CCc1ccc(CNc2ccc(O)cc2)cc1,?,?,-9%,16µM*,-27%,.
Cc1ccc2c(c1)c1c(n2CC(O)Cn2c(C)nc3ccccc32)/C(=N\O)CCC1 (stereo not given),-21%,15%,-2%,-19%,-9%,>57
COc1ccc(-c2nc3cnc(N(C)C)nc3n(Cc3ccc(F)cc3)c2=O)cc1,-18%,24%,0%[11.4 µM],-2%,7.9µM*,.
CCNc1ncc2nc(-c3ccc(Cl)cc3)c(=O)n(C[C@H]3CCCO3)c2n1,-8%,?,1%[11.4 µM],56%,16µM*,.
Cc1csc2nc(=O)c3ccccc3n12,6%,-16%,0%,25µM*,25µM*,.
Cc1cccc(-n2ncc3c(N4CCCC4)ncnc32)c1,-3%,-6%,1.6µM*,2%,4%,5.4*
C=CCn1c(C(C)NC(=O)C(C)(C)C)nc2ccccc21 (stereo not given),4%,14%,2%,2%,3%,>57
N#Cc1ccc(CN2CC3(CCN(C(=O)c4cnccn4)CC3)C2)cc1,8%,-1%,-7%[11.4 µM],0%,5%,.
CO[C@H]1C[C@@H]2C[C@H](O)C[C@@H](CC(=O)O[C@@H](/C=C\CC(C)C)C[C@@H]3CC[C@H](C)[C@@H](C1)O3)O2,6%[11.4 µM],-9%[11.5 µM],2%[11.4 µM],-3%[11.4 µM],6%[11.4 µM],.
CC(C)CNC(=O)COc1ccc2c3c(c(=O)oc2c1)CCC3,-8%,-26%,-1%,?,13µM*,.
